Measurements as given in PubChem BioAssay AID602142 (NMMLSC, 2011).
This is one part of the list. A number with no mark means an inactive call. No rule for the calls is given here.

target: Lethal factor (Bacillus anthracis) (UniProt P15917); experiment: Bacillus anthracis LF protease inhibitors, confirmation, biochemical, multiplex microsphere, cherry pick 1 (AID 602142); conditions: multiplex microsphere protease cleavage assay, at 10 µM, hits give high values
Sequence (P15917 whole entry, looked up): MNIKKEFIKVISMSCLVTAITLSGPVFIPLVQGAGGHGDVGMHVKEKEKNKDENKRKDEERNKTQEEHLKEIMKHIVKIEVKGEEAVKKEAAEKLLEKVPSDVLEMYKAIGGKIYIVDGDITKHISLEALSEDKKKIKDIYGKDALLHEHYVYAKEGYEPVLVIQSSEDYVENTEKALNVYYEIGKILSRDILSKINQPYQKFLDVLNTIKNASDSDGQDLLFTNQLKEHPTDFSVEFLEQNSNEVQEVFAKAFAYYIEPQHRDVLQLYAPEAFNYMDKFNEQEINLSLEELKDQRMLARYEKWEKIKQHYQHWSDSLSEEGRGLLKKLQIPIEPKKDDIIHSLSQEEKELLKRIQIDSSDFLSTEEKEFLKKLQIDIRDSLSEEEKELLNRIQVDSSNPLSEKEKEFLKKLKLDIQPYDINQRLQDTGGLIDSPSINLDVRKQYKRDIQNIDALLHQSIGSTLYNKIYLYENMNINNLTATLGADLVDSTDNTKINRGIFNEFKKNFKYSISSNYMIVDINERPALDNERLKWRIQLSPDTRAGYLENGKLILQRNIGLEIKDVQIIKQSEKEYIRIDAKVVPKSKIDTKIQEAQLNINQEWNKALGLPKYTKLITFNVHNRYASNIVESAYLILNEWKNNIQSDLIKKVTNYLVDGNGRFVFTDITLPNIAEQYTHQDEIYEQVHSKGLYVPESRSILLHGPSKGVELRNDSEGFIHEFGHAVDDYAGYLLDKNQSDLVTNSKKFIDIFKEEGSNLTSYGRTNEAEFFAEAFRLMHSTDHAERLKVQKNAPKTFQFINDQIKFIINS

SMILES	inhibition
Brc1ccc2ncnc(NCc3cccnc3)c2c1	-1.9%
COCCn1nnnc1C(c1cc2ccc(OC)cc2[nH]c1=O)N1CCc2ccccc2C1 (configuration not stated)	-6.3%
CCCSc1nc2sc3c(c2c(=O)n1-c1ccc(OC)cc1)CCN(C)C3	4.5%
CCOc1ccc(NC(=O)CC(Cc2ccc(Cl)cc2)C(=O)O)cc1 (configuration not stated)	2.3%
OC(c1ccc(Cl)cc1)C(CN1CCOCC1)c1ccccc1 (configuration not stated)	3.2%
COC(=O)CN(c1nc(C)c(Cl)c(OC)n1)S(=O)(=O)c1ccc(C)cc1	2.2%
COc1ccc(N(CC(=O)NCCSCc2cccc(Cl)c2)S(C)(=O)=O)cc1	-1.8%
O=S(=O)(NC1CCCCC1N1CCC(O)CC1)c1ccc(Cl)cc1 (configuration not stated)	-1.6%
CCN1CCN(C(C(=O)NC2CCCC2)c2cc3c(cc2[N+](=O)[O-])OCO3)CC1 (configuration not stated)	1.5%
CC(=O)c1cccc(NC(=O)N2CCCC2C(=O)NCCc2ccccc2)c1 (configuration not stated)	4.9%
Cc1ccc(-c2nc(-c3cccnc3)sc2CC(=O)Nc2ccc(C)c(Cl)c2)cc1	1.7%
Cc1c(NC(=O)c2cccnc2)c(=O)n(-c2ccccc2)n1C	4.2%
CCCN1C2CCCC1CC(NC(=O)c1cccc(OC)c1)C2 (configuration not stated)	3.1%
Cc1ccccc1NC(=O)c1cc(S(=O)(=O)Nc2cccc(C(=O)O)c2)ccc1Cl	-0.5%
COc1ccc(NS(=O)(=O)c2cc(C(=O)Nc3ccccc3C(=O)O)ccc2C)cc1	-2.7%
CCOc1nnc(C)c2c(C)n(-c3cccc(Cl)c3)nc12	3.5%
COCc1cc(=O)[nH]c(SC)n1	-4.9%
COc1ccc(C(=O)Nc2nc(-c3ccc(OC)cc3)c(-c3ccc([N+](=O)[O-])cc3)s2)cc1	15.9%
COc1cc2cc(CN(CCN3CCCC3)C(=O)Nc3ccccc3Cl)c(=O)[nH]c2cc1OC	-0.1%
COc1ccccc1CNC(=O)C1Cc2ccccc2C(=O)O1 (configuration not stated)	1.5%
O=C(O)c1cc(S(=O)(=O)NC2CCCc3ccccc32)ccc1O (configuration not stated)	1.4%
CC(=O)Nc1ccc(Oc2ccc3c(c2)C(=O)NC3=O)cc1	0.6%
